# Legend:
# Assay in all cases: PBM binding z-score (relative to random genomic background probes); higher = stronger binding; sequences stand for … in GC…GCGATTGACAGCGTAGAATGAAGG
# [1] = tested on: FXR:RXRa (NR concentration 270 nM, RXRa partner concentration 90 nM)
# Summary of the method: (§1)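 Ligand-free nuclear receptor dimers were applied to custom Agilent 4×180K protein-binding microarrays whose double-stranded probes carried direct-repeat seeds, single-nucleotide variants, half-site ablations and random human genomic background sequences in 34-nt variable regions. Incubation lasted 1 h. Binding z-scores were computed against the random background probes from regression-normalized fluorescence.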
# [2] = tested on: LXRa:RXRa (NR concentration 270 nM, RXRa partner concentration 90 nM)
# Summary of the method: as §1
# [3] = tested on: LXRa homodimer (NR concentration 270 nM)
# Summary of the method: as §1
# [4] = tested on: LXRb:RXRa (NR concentration 270 nM, RXRa partner concentration 90 nM)
# Summary of the method: as §1
# [5] = tested on: LXRb homodimer (NR concentration 270 nM)
# Summary of the method: as §1
# [6] = tested on: PPARa:RXRa (NR concentration 270 nM, RXRa partner concentration 90 nM)
# Summary of the method: as §1
# [7] = tested on: PPARg:RXRa (NR concentration 180 nM, RXRa partner concentration 90 nM)
# Summary of the method: as §1
# [8] = tested on: PPARg:RXRa 270nM:90nM, anti-RXR (NR concentration 270 nM, RXRa partner concentration 90 nM)
# Summary of the method: as §1
# [9] = tested on: PPARg:RXRa 30nM:10nM, anti-RXR (NR concentration 30 nM, RXRa partner concentration 10 nM)
# Summary of the method: as §1
# [10] = tested on: PPARg:RXRa 90nM:30nM, anti-RXR (NR concentration 90 nM, RXRa partner concentration 30 nM)
# Summary of the method: as §1
# [11] = tested on: PPARg:RXRa DBDmut IVT, anti-RXR (DBD mutation: RXRa K156A/R161A, NR concentration 270 nM, RXRa partner concentration 90 nM)
# Summary of the method: as §1
# [12] = tested on: PPARg:RXRa IVT, anti-PPARg (NR concentration 270 nM, RXRa partner concentration 90 nM)
# Summary of the method: as §1
# [13] = tested on: PPARg DBDmut:RXRa IVT, anti-PPARg (DBD mutation: PPARg1 K132A/R137A, NR concentration 270 nM, RXRa partner concentration 90 nM)
# Summary of the method: as §1
# [14] = tested on: PPARg DBDmut IVT, anti-PPARg (DBD mutation: PPARg1 K132A/R137A, NR concentration 270 nM)
# Summary of the method: as §1
# [15] = tested on: PPARg homodimer (NR concentration 180 nM)
# Summary of the method: as §1
# [16] = tested on: PXR:RXRa (NR concentration 270 nM, RXRa partner concentration 90 nM)
# Summary of the method: as §1
# [17] = tested on: PXR homodimer (NR concentration 270 nM)
# Summary of the method: as §1
# [18] = tested on: RARa:RXR (NR concentration 270 nM, RXRa partner concentration 90 nM)
# Summary of the method: as §1
# [19] = tested on: RARa homodimer (NR concentration 270 nM)
# Summary of the method: as §1
# [20] = tested on: RARb:RXRa (NR concentration 270 nM, RXRa partner concentration 90 nM)
# Summary of the method: as §1
Sequence,PBM binding z-score [1],PBM binding z-score [2],PBM binding z-score [3],PBM binding z-score [4],PBM binding z-score [5],PBM binding z-score [6],PBM binding z-score [7],PBM binding z-score [8],PBM binding z-score [9],PBM binding z-score [10],PBM binding z-score [11],PBM binding z-score [12],PBM binding z-score [13],PBM binding z-score [14],PBM binding z-score [15],PBM binding z-score [16],PBM binding z-score [17],PBM binding z-score [18],PBM binding z-score [19],PBM binding z-score [20]
AGAACGAGAGCAATGAGTTGATAGCACGGGTGGC,-0.715,-0.7,-0.726,-0.759,-0.725,-0.447,0.796,-0.0173,-0.196,0.0595,0.0253,-0.231,-0.979,-0.694,-1.02,-0.378,-0.202,-0.818,-0.732,-0.525
ATCTCTAGTTAACCAAGTTCAGTGAATGCCGAAC,0.219,1.08,1.32,0.741,0.807,0.492,-0.088,0.244,0.153,0.13,-0.131,0.461,0.59,1.22,1,2.1,3,0.723,1.21,0.932
TCTCTTAGTTGAAGGGCAACCGACGAGTCCGTTT,0.776,1.01,0.193,0.945,0.697,1.06,-0.252,2.02,3.7,3.13,2.62,0.645,0.259,0.537,0.739,0.86,0.261,0.472,0.622,1.63
CCTGCTAGGTCAATGGTCAGCTTAAGCAGCTCGC,3.08,2.28,-0.0012,1.51,-0.1,3.13,4.41,5.21,2.37,4.79,4.75,4.06,-0.513,-0.387,1.92,1.05,-0.588,1.88,-0.443,3.84
ACTAGCAGGCCAGGGGTCACTCAAGATTAGTCCG,4.12,3.93,0.488,4.47,0.258,5.04,6.84,6.37,4.58,6.76,0.771,3.24,0.053,0.0858,2.99,5.13,0.401,5.58,1.68,3.85
GCGACTGGGGCATAGCAGGTTACCATAAGGTTGG,0.397,0.135,-0.575,0.25,-0.915,1.2,1.02,0.684,-0.371,0.318,3.87,2.96,-0.728,-0.706,-0.174,0.0194,-0.519,0.4,-0.975,0.81
TAGCCTATGTCATTCAGGGGCCAGTATAGAAAGC,-0.275,-0.326,-0.461,-0.0773,0.117,-0.00609,0.175,-0.205,-0.271,-0.159,0.367,0.511,-0.0468,0.315,-0.12,-0.141,-0.435,0.125,-0.558,0.742
ATCGAAAGGTCGAAGGTGAGAATACCCACCCGAA,4.1,3.81,0.0457,2.94,0.451,4.73,4.6,4.93,2.85,4.31,0.14,2.32,0.346,0.631,1.03,3.1,0.0633,4.65,0.941,3.83
AGTCAAAGATCAGGACGAGGTAACGTAAAGCACG,0.107,-0.519,-0.426,-0.362,-0.522,0.273,1.18,0.619,0.0734,0.677,-0.64,0.122,0.0525,0.169,-0.153,-0.236,-0.419,0.336,0.445,0.247
ATATGTAGGTTAAGGGTCATACAGGTTGGTTCGC,4.79,4.61,2.43,4.61,1.28,6.57,12.1,10.2,9.63,12.5,7.57,7.96,4.09,2.15,4.5,5.37,1.88,6.2,2.6,3.76
ACAGACAGGTGATGAAGGTAACACAGGCTATCAT,0.124,0.0165,-0.085,0.319,-0.129,0.346,1.05,0.295,0.205,0.465,0.127,0.744,0.824,0.414,0.26,-0.00388,0.386,0.0316,0.746,0.493
CGTCCAAAGTCAATGCTAGGTCAGTGAAAGCATT,0.216,0.789,0.816,0.482,-0.125,0.696,-0.177,-0.216,-0.538,-0.284,0.0357,0.544,-0.669,-0.616,1.04,0.434,-0.027,1.07,0.396,1.68
GGAACGACGGCAAAGTTGATAGCATCTGTCGACG,-0.522,-0.556,-0.557,-0.755,-0.926,0.00733,1.01,1.58,0.147,1.28,-0.332,-0.552,-0.0147,-1.18,-0.573,-0.362,-0.756,0.0195,-0.6,-0.341
TCATATAGGTATAAGGTGAAAGTCGGTGTGGTAA,1.55,1.21,0.319,1.37,0.352,3.14,3.92,5.38,5.06,5.68,2.8,2.27,1.02,0.854,1.32,0.935,0.866,1.62,1.54,1.23
AATACAGGGTCTCTAGGCCAGAGTAGGTACGAAT,-0.207,-0.38,-0.356,-0.392,-0.462,-0.078,0.645,0.0123,-0.245,-0.282,0.633,1.69,-0.23,-0.134,0.115,-0.522,-0.459,-0.47,-0.399,0.389
ATCTCTAGGTAAAGATAGTTCAGTGTATGCAAAT,0.705,4.16,0.797,0.893,0.581,1.05,0.827,0.452,0.59,0.44,1.71,1.89,0.591,1.15,1.3,1.32,0.866,1.11,0.968,0.53
AGAACGAGGGCAATGAGCTGATAGCACGGGTGGC,0.394,0.368,-0.433,-0.35,-0.559,1.4,1.29,0.822,-0.0771,0.27,3.25,2.14,0.548,-0.351,-0.0817,0.131,0.0255,0.176,-0.301,2
ATCTCTAGGCAAGACTCAGTTCAGTGAAGAACGC,-0.14,0.0146,-0.0156,-0.438,-0.221,-0.499,0.011,-0.156,-0.193,-0.262,0.117,-0.103,0.0484,-0.188,0.522,0.202,0.453,-0.255,-0.0609,-0.159
TCATATACGTAAAGGTGAAAGTCGAACGATATGA,0.717,1.21,-0.0647,1.44,0.339,2.63,1.64,2.52,3.86,3.15,1.6,1.61,1.06,2,0.594,1.1,-0.24,1.55,0.587,2.04
ATCTCTAGGTAAAGATTGTTCAGTGAATGCAAAT,0.226,0.124,0.091,0.234,0.621,0.0998,0.137,0.495,0.342,0.381,2.3,1.85,0.903,0.841,0.219,0.132,0.182,0.436,1.35,0.105
ATATGTAGGTTAGCTGGGGTCATTTAGACTAGGC,4.36,5.92,3.36,4.92,1.13,5.22,5.68,5.12,2.41,4.22,6.26,6.32,1.68,2.06,2.64,6.23,3.22,5.08,0.828,2.89
CCTATTGGGCCAAGGTCATTGATCAGTCAAAGCA,3.16,2.92,0.821,2.85,-0.34,3.83,2.79,3.83,1.37,3.21,1.98,2.52,-0.54,0.103,2.09,3.72,1.21,3.94,0.101,3.33
GCTCTGAGGACAAGGTCAGAGCTTTGTCCGTAGA,1.69,1.56,-0.176,1.45,-0.782,2.3,1.02,2.06,0.095,1.22,0.898,1.09,-0.229,-0.596,0.274,2,-0.088,2.88,-0.844,3.61
CGTCCAAGTTCAAAGGTCAGTGAAGAGATGACGG,6.81,5.86,2.94,4.98,1.4,5.95,6.58,6.54,4.28,6.22,0.396,2.79,0.887,0.712,4.76,6.79,4.04,7.83,2.04,5.11
ACAGACAGGTGATGAAGGTAACTCAAGCTATCAT,-0.102,-0.296,-0.525,-0.0355,-0.354,0.0252,0.537,-0.224,0.113,-0.261,0.0752,0.481,-0.066,0.468,0.000193,-0.188,0.00644,-0.191,0.18,0.252
ACTTTTAGTTGACTTAGGGCAACCGATACGACGC,0.918,0.796,0.546,0.578,1.38,0.361,0.9,0.521,0.607,0.54,0.679,0.936,1.38,1.82,0.639,0.436,0.106,0.954,0.984,1.23
AGAACGAGGACACGCTGAGTTGATAGCAGAGTAG,0.477,-0.638,-0.296,-0.945,-0.622,-0.44,0.748,-0.466,0.251,-0.327,1.51,1.16,-0.315,0.431,0.209,-0.361,0.196,-0.397,-0.0719,1.4
TCAGACAGGTGAAGGTAAATCAGGTACGCAGTCG,1.69,1.37,0.109,1.11,0.081,1.6,0.829,2.39,4.45,3.31,2.98,1.27,-0.386,0.474,1.11,0.994,0.51,1.26,0.658,1.4
CGTCAATGTTCAACTAAGGTAACGTAAAGCACGC,0.964,0.0385,0.177,0.536,0.375,0.376,0.538,-0.0311,-0.0519,0.0418,0.201,0.781,0.0203,0.928,0.877,0.252,0.0149,1.05,0.784,0.573
